hgDAF-12 ag: agonists of H. glycines DAF-12 nuclear receptor. HEK293 GAL4-hgDAF12 UAS-luciferase reporter, agonist luminescence; normalized to butyrate control. activation, % at 6.8 µM. hit rate 1.8% among 370,000;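 active = activation above a cutoff set at the mean of all screened compounds plus 3 SD, cut at about 10% in these data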;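 also: 0% = DMSO wells and 100% = sodium butyrate wells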
DAX1 inh-1: DAX1 (NR0B1) inhibition, primary screen; HEK293T StAR-luciferase reporter, SF-1/DAX-1 repression relief; inhibition, % at 6.8 µM; hit rate 1.1% among 370,000; AID 652010;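 active = inhibition above the mean over all tested compounds plus 3 SD, cut at about 3.6% in these data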;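 also: 0% = DAX-1 cells with DMSO and 100% = cells lacking DAX-1 with DMSO; higher inhibition means more luminescence from relief of DAX-1 repression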
hcDAF12 agonist: H. contortus DAF-12 activation, primary screen | HEK293 hcDAF-12 lit1-tk-luc reporter, luminescence; 0% DMSO, 100% Δ7-dafachronic acid | activation, % at 6.8 µM | hit rate 1.4% among 370,000 | AID 652067;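 active = activation above the mean of all tested compounds plus 3 SD, cut at about 5.5% in these data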;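 also: 100% = response to 3 µM Δ7-dafachronic acid high control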
DAX1 inh-2: inhibits human nuclear receptor DAX1. P51843. HEK293 Gal4-DAX1 luciferase reporter, luminescence. inhibition, % at 6.75 µM. hit rate 0.99% among 340,000;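 active = inhibition above the mean over all tested compounds plus 3 SD, cut at about 4.2% in these data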;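 also: 0% = DAX1-transfected cells with DMSO and 100% = empty-vector control cells with DMSO; inhibition shows as a rise in luminescence from relieved DAX1 repression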
Target sequence (P51843 207-470 limits assumed): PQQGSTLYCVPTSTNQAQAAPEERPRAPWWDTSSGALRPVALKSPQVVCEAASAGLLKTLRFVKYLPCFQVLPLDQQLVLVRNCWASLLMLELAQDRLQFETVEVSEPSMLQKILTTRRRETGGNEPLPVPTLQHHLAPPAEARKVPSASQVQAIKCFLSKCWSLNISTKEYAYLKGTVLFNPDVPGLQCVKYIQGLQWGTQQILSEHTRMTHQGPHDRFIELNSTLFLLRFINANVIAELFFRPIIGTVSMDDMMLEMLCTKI
ssDAF-12 act: activates DAF-12 receptor from parasite S. stercoralis | HEK293 ssDAF-12/GRIP1 lit1-tk-luc reporter, luminescence; % of 3 µM dafachronic acid response | AID 652126 | hit rate 1% among 370,000 | activation, % at 6.8 µM;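 active = activation above the mean over all tested compounds plus 3 SD, cut at about 0.9% in these data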;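 also: 0% = DMSO-only wells and 100% = 3 µM delta7-dafachronic acid wells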
LXR ag: activates human LXR-beta, counter-screen for hcDAF-12 agonists; shares compounds with hcDAF12 agonist; HEK293 Gal4-LXR tk-luc reporter, luminescence, 24 h; normalized: DMSO 0%, positive control 100%; activation, % at 6.8 µM; 3,400 tested, under 10 active; AID 743027;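 active = mean percent activation of the reporter above a cutoff set as the average over tested compounds plus their standard deviation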
Target sequence (P55055 whole entry, looked up, the tested form may be a part): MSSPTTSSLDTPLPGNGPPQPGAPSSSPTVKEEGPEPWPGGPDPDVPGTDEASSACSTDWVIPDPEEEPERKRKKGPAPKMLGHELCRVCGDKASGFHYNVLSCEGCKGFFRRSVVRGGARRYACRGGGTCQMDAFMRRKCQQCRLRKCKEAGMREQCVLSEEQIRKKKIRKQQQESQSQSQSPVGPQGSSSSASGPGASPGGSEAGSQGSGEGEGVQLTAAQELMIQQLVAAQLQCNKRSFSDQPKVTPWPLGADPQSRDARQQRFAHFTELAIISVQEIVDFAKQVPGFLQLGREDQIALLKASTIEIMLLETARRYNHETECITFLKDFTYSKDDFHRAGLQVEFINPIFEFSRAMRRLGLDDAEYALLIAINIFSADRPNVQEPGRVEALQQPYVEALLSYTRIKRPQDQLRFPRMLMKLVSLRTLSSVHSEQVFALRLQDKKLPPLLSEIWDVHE
hcDAF12 conf: hcDAF-12 agonism, confirmation assay; shares compounds with hcDAF12 agonist; HEK293 hcDAF-12 lit1-tk-luc reporter, luminescence; % of Δ7-dafachronic acid response; activation, % at 6.8 µM; hit rate 61% among 3,400; AID 743032;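 active = mean activation across triplicate tests above the threshold derived from the earlier primary screen, cut at about 5.5% in these data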;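 also: 0% = DMSO only wells and 100% = 3 µM Δ7-dafachronic acid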
hgDAF12 ag: hgDAF-12 agonism, confirmation assay; shares compounds with hgDAF-12 ag; HEK293 GAL4-hgDAF12 luciferase reporter, agonist mode; percent of butyrate response; activation, % at 6.8 µM; hit rate 80% among 3,300;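 active = mean activation over triplicate wells above the hit cutoff derived from the earlier primary screen, cut at about 11% in these data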;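 also: 0% = DMSO low control and 100% = 2 mM sodium butyrate high control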
LXR ag 2: LXR-beta agonism as DAF-12 counter-screen. shares compounds with hgDAF-12 ag. HEK293 Gal4-LXR luciferase reporter, 24 h. 3,300 tested, under 10 active. activation, % at 6.8 µM. AID 743051;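 active = mean activation of the triplicate above a set limit carried over from the primary screen, none filed active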
The depositor's hits bear a star; · = no result shown. Only some compounds are listed: those with a hit (about 4.1% of all), similar ones and a draw of the others.

SMILES | hgDAF-12 ag | DAX1 inh-1 | hcDAF12 agonist | DAX1 inh-2 | ssDAF-12 act | LXR ag | hcDAF12 conf | hgDAF12 ag | LXR ag 2
Oc1ccccc1C=Nn1c(-c2ccccc2F)n[nH]c1=S | 2 | 0 | 0 | · | 0 | · | · | · | ·
Cc1cc(C)c(C#N)c(SCc2nc3ccccc3[nH]2)n1 | 15* | 3 | 18* | 4.8* | 3.6* | 1 | 11* | 12* | 0
O=c1[nH]c(/C=C/c2ccccc2Cl)nc2ccccc12 | 14* | 2 | 2 | 2 | 0 | · | · | 21* | 1
Cn1c(N)c(C(=O)CCc2ccccc2)c(=O)n(C)c1=O | 21* | 4.5* | 10* | · | 1 | 1 | 6.8* | 10 | 1
Cc1c(C(=O)O)oc2c(F)cccc12 | -4 | 0 | -3 | · | -1 | · | · | · | ·
Cc1ccc(-c2cc(-c3ccccc3[N+](=O)[O-])[nH]n2)c(O)c1 | 14* | 3 | 9.9* | 5.3* | 2.3* | 1 | 9.6* | 16* | 1
CC(=O)c1cnc2cc(-c3ccc(Cl)cc3)nn2c1C | 6 | 1 | 1 | 1 | -1 | · | · | · | ·
COc1cccc(NC(=O)c2ccc3c(c2)OCO3)c1 | 14* | 3 | 7.1* | 0 | 2.8* | 1 | 8.2* | 17* | 1
O=C(Nc1nccs1)c1ccc2ccccc2n1 | 18* | 2 | 18* | 1 | 3.6* | 2 | 16* | 23* | 1
N#Cc1ccc(CSc2ccccn2)c(Cl)c1 | 3 | 0 | 1 | 0 | -1 | · | · | · | ·
CCCCOCCCNC(=O)C[C@@H]1C(=O)N(Cc2ccc(OC)cc2)/C2=C/CCCCC[C@@]21C(=O)OCC | -2 | 0 | -2 | · | 0 | · | · | · | ·
O=C(c1cccc(F)c1)n1ccc2ccc(-c3ccc4ccn(Cc5ccccc5)c4c3)cc21 | 1 | -1 | -1 | · | -1 | · | · | · | ·
COc1ccc(-c2csc(Nc3ncccc3C)n2)cc1 | 17* | 2 | 7.5* | 3 | 1 | 1 | 5 | 17* | 1
COc1ccc(-c2csc(Nc3cccc(C)n3)n2)cc1 | 14* | 3 | 6.8* | 8.7* | 1.0* | 1 | 5 | 19* | 1
Cc1ccc(OCC(=O)O/N=C(\N)c2ccccn2)cc1 | 15* | 3.8* | 4 | 3 | 0 | · | · | 14* | 0
COc1cccc(NC(=O)c2ccc3c(c2)OCCO3)c1 | 14* | 2 | 11* | -3 | 1 | 1 | 6.9* | 16* | 1
Clc1ccc2nc(-c3ccccc3)cn2c1 | 18* | 2 | 11* | -1 | 1.9* | 2 | 9.7* | 18* | 1
NC1=NC(=O)/C(=C/c2ccccc2OS(=O)(=O)c2ccccc2)S1 | 0 | -1 | -1 | -2 | -1 | · | · | · | ·
O=C(O)c1cc(N/N=C/c2ccc(-c3ccccc3)cc2)ccc1Cl | 24* | 2 | 11* | 3 | 1.3* | 2 | 12* | 25* | 1
O=C(/C=C/c1cn(CC(O)CN2CCCCC2)c2ccccc12)c1ccccc1 (stereo not given) | 2 | 0 | 4 | -2 | -1 | · | · | · | ·
O=[N+]([O-])c1cccnc1N/N=C/c1ccccc1O | 15* | 3.8* | 9.2* | -1 | 0 | 1 | 4 | 10 | 1
COc1cccc(OC)c1NC(=O)OC1CCC12CCC(c1ccccc1)CC2 (stereo not given) | 4 | · | -1 | · | -1 | · | · | · | ·
COc1cc(Cl)ccc1OCc1cc(C(=O)N2CCCCCCC2)no1 | 3 | 1 | 1 | 0 | 0 | · | · | · | ·
O=C(NCCc1c[nH]c2ccccc12)c1ccc2c(c1)OCO2 | 15* | 2 | 11* | 2 | 1.3* | 1 | 9.8* | 18* | 1
O=C(CNC(=O)N1CC(=O)Nc2ccccc21)Nc1ccccc1 | 6 | 3 | 3 | 1 | 0 | · | · | · | ·
SMILES | hgDAF-12 ag | DAX1 inh-1 | hcDAF12 agonist | DAX1 inh-2 | ssDAF-12 act | LXR ag | hcDAF12 conf | hgDAF12 ag | LXR ag 2
Cn1c2nc3ccccc3c-2nc2ccccc21 | 16* | 2 | 8.3* | 2 | 0 | 0 | 6.7* | 15* | 0
CCOC(=O)C1=C(C)Nc2nc(C)nn2C1c1ccc(OCC)c(OC)c1 (stereo not given) | -3 | 0 | 0 | -2 | -1 | · | · | · | ·
Cc1ccc(NC(=O)c2cccc3cccnc23)cc1 | 17* | 2 | 8.8* | 4 | 2.7* | 1 | 10* | 19* | 1
C/C(=N\Nc1ccc(C(=O)O)cc1)c1ccc(Cl)s1 | 16* | 3 | 8.2* | -1 | 1.1* | 1 | 11* | 20* | 1
CSc1nc(N)nc(N(C)C)n1 | 0 | 0 | 1 | 1 | -3 | · | · | · | ·
O=C(COC(=O)/C=C/c1ccc2c(c1)OCO2)Nc1ccccc1 | 3 | 1 | -1 | 0 | -1 | · | · | · | ·
O=C(N/N=C/c1ccc(OC(=O)c2ccco2)cc1)c1ccccn1 | 17* | 4.0* | 3 | · | 0 | · | · | 15* | 1
CC(C)NC(=O)N[C@H]1C[C@@H]2O[C@@H](CO)CC[C@@H]2O[C@@H]1CCc1ccc(-c2ccc(F)cc2)cc1 | -1 | 1 | -2 | · | -1 | · | · | · | ·
COC(=O)[C@]12C[C@H](CC(=O)NCc3cccs3)C(=O)N(Cc3ccccc3)C1=C[C@H](C(C)(C)C)O[C@@H]2C | -1 | 0 | 0 | · | -1 | · | · | · | ·
Nc1nc(-c2ccc3c(c2)OCCO3)cs1 | 6 | 2 | 4 | 2 | -1 | · | · | · | ·
COc1cc(NC(=O)C/C(C)=N/NC(=O)c2cccs2)c(OC)cc1Cl | 15* | 4.0* | 7.9* | 2 | 0 | 0 | 4 | 6 | 0
CC(C)[C@@H](C)/C=C/[C@@H](C)[C@H]1CC[C@@H]2[C@]1(C)CCC1[C@]23C=C[C@]2(C[C@@H](O)CC[C@]12C)N(c1ccc(F)cn1)O3 (stereo not given in full) | 3 | 1 | 2 | · | 0 | · | · | · | ·
Fc1ccccc1N1CCN(c2cnc3ccccc3n2)CC1 | 19* | 3 | 6.6* | -1 | 1 | 1 | 5 | 17* | 1
O=C1CC2c3ccccc3C1C1C(=O)N(CCc3ccccc3)C(=O)C21 (stereo not given) | -1 | 0 | -1 | -1 | -1 | · | · | · | ·
Cc1ccsc1/C=C/c1ccc2cccc(O)c2n1 | 17* | 3 | 15* | 3 | 1.8* | 2 | 14* | 22* | 1
COC(=O)[C@]12C[C@H](CC(=O)N3CCN(C(=O)c4ccco4)CC3)C(=O)N(Cc3ccco3)C1=C[C@H](C(C)(C)C)O[C@@H]2C | -1 | 0 | 0 | · | -2 | · | · | · | ·
CC(C)(C)CC(=O)O/N=C(\N)c1ccccn1 | 14* | 3 | 6.3* | 0 | 0 | · | · | 13* | 1
O=C(CC(NC(=O)OCc1ccccc1)c1nn[nH]n1)OCc1ccccc1 (stereo not given) | 13* | 2 | 3 | 2 | 1 | · | · | 11* | 1
Cc1ccnc(NC(=O)c2ccc(Br)s2)c1 | 20* | 3 | 14* | 2 | 1.6* | 1 | 9.3* | 17* | 1

Screening data: PubChem BioAssay, The Scripps Research Institute Molecular Screening Center
